# Shiga inhibitor = A qHTS for Small Molecule Inhibitors of Shiga Toxin; Vero cells, Shiga toxin protein synthesis inhibition reporter; inhibition, % at 38.7 µM; 290,000 compounds, 9.2% hits; AID 2315, 2010; in the data active means inhibition mostly above about 28%, no sharp cut-off; inactive means mostly below about 43%; further: 0% is about no effect
# FBPA Giardia inh = qHTS Assay for Inhibitors of Fructose-1,6-bisphosphate Aldolase from Giardia Lamblia; Potency, µM (series often up to 59.6 µM), for inactives: at the highest dose activity, negative = inhibition, hits mostly inhibitors; purified Giardia FBPA; A8B2U2; AID 2451, 2010; 290,000 compounds, 0.71% hits; further: potency means the concentration at half of the fitted maximal effect; on the % scale 0 is the no-effect control and ±100 the full control effect; nearly all actives have a fitted effect of over 55% in size
# Target sequence (A8B2U2 whole entry, looked up): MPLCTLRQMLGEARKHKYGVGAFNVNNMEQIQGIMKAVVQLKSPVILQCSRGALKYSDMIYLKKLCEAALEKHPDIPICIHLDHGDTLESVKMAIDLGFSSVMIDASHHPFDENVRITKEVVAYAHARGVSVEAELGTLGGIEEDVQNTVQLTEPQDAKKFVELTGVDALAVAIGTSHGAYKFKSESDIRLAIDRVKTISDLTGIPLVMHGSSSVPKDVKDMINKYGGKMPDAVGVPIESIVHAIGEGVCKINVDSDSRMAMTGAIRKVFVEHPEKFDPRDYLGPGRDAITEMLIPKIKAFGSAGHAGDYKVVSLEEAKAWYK
#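 Giardia FBPA (40 nM reagent) was preincubated 10 min at RT with compound (up to 57.5 uM final), then substrate plus GAPDH/TPI/NAD/arsenate coupling system with diaphorase/resazurin was added; resorufin fluorescence (525/598 nm) was read after 20 min.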
# Sm TGR block = qHTS Assay for the Inhibitors of Schistosoma Mansoni Peroxiredoxins; Schistosoma mansoni thioredoxin glutathione reductase (TGR), Q962Y6; AID 485364, 2010; purified TGR, DTNB reduction, TNB absorbance 405 nm; 360,000 compounds, 3% hits; Potency, µM (highest dose often 114 µM), for inactives: at the highest dose activity change, negative = inhibition, most hits filed as inhibitors; further: potency means the concentration at half of the fitted maximal effect; on the % scale 0 is the no-effect control and ±100 the full control effect; nearly all actives have a fitted effect of over 60% in size
#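 First, TGR (20 nM dispensed) and NADPH were mixed with compound. Second, a 15 min room-temperature incubation followed. Third, further NADPH and then DTNB were added to start the reaction. Finally, TNB absorbance was monitored kinetically.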
# TbPYK inhibitor = qHTS of Trypanosoma Brucei Inhibitors. pyruvate kinase (Trypanosoma brucei), Q57TT1. TbPYK enzyme, Kinase-Glo Plus ATP luminescence, 45 min. Potency, µM (titrated, usually from 76.8 µM), inactives show top-dose activity, negative = inhibition, hits mostly inhibitors. 410,000 compounds, 0.12% hits; further: potency means the concentration at half of the fitted maximal effect; on the % scale 0 is the no-effect control and ±100 the full control effect; nearly all actives have a fitted effect of over 50% in size
#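 Enzyme and substrate buffer are dispensed first and compound is pin-transferred. ADP at 130 uM final then starts the reaction, which runs 45 min at room temperature. Detection reagent is added for 10 min before luminescence is imaged.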
# Cycloheximide cs = Cycloheximide Counterscreen for Small Molecule Inhibitors of Shiga Toxin; max response, %; cell reporter, cycloheximide protein synthesis inhibition counterscreen; 300,000 compounds, 12% hits; AID 2314, 2010; in the data active means max response mostly above about 13%, no sharp cut-off; inactive means mostly below about 14%; further: read at 38.3 µM for the half of the compounds with a filed dose; 0% is about no effect
# LmPK inhibitor = qHTS Assay for Inhibitors of Leishmania Mexicana Pyruvate Kinase (LmPK). Potency, µM (titrated, usually from 57.5 µM), for inactives: at the highest dose activity change, negative = inhibition, usual class: inhibitors. Q27686. 290,000 compounds, 0.37% hits. AID 1721, 2009. purified LmPK, Kinase-Glo ATP luminescence, 1 h; further: potency means the concentration at half of the fitted maximal effect; on the % scale 0 is the no-effect control and ±100 the full control effect
#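 Kinase-Glo luminescence read after 1 h RT reaction of 0.1 nM LmPK with 0.5 mM PEP and 0.1 mM ADP. Activity scaled between uninhibited and enzyme-free controls.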
# * marks the source's active call; other numbers are inactive results; ? = inconclusive; . = no result shown; [ ] = dose if it differs, or a comment. This is one part of a sample in which hits are shown more often than they occur. Unless noted, the call rests on the fitted dose curve; in most records, active means well fitted curve in the direction sought with a large enough effect; inconclusive means small, poorly fitted or top-dose-only effect, or another doubt; inactive means no such curve, though single readings can be large; an effect the other way counts as inactive or inconclusive.
SMILES,Shiga inhibitor,FBPA Giardia inh,Sm TGR block,TbPYK inhibitor,Cycloheximide cs,LmPK inhibitor
Cc1cccc(C(=O)NNC(=O)c2cccc(C)c2)c1,3,4%,8%,-6%,8,0%
O=C(CSc1nnc2ccccn12)Nc1ncc(Cl)cc1Cl,36,3%,0%,2%,23*,0%
O=c1c(-c2ccco2)[n+]([O-])c2ccccc2n1OCc1c(F)cccc1F,8,-7%,16µM*,0%,-2,-1%
CCOC(=O)c1ccc(NC(=O)c2nn(CC)cc2Br)cc1,53*,-4%,5%,0%,35*,-10%
Cc1cc(-c2nnc(CCC(=O)N(C)C(C)c3cccs3)o2)no1 (centres undefined),77*,3%,-2%,3%,48*,7%
CC(C)(C)c1cc(NCCCn2ccnc2)n2ncc(-c3ccccc3)c2n1,67*,0%,17%,-1%,37*,1%
NS(=O)(=O)c1ccc(NS(=O)(=O)c2ccc(NC(=S)Nc3ccccc3)cc2)cc1,-12,-1%,?,-5%,-2,-2%
CC(C)Nc1ccc(-c2nc(-c3ccccn3)no2)cc1[N+](=O)[O-],.,.,-2%,-5%,.,.
COc1ccccc1-c1noc(-c2ccc(NC(C)C)c([N+](=O)[O-])c2)n1,.,.,28%,-3%,.,.
COCCCC1CCN(Cc2nc(-c3ccccc3)no2)CC1,76*,7%,6%,2%,23*,0%
COc1cccc(-c2csc(NNC(=O)c3cccs3)n2)c1,36,9%,-1%,-7%,15,0%
COc1cccc([C@@H]2Oc3ccc(OC)cc3C(=O)[C@H]2O)c1,42*,0%,2%,-1%,40*,3%
Cc1ccc(N(C)C(=O)Cn2cc(S(=O)(=O)N3CCCC3)c(S(=O)(=O)N3CCCC3)c2)cc1,.,.,-5%,-1%,.,.
CCOC(=O)C1CCN(C(=O)/C=C/c2ccccc2)CC1,73*,5%,-1%,2%,33,7%
CC(=O)N1CCc2c(sc3nc(SCC(N)=O)n(-c4ccc(F)c(Cl)c4)c(=O)c23)C1,.,.,-1%,3%,.,.
CC(=O)Oc1cccc(N2C(=O)c3cccc4c([N+](=O)[O-])ccc(c34)C2=O)c1,-5,2%,1%,9%,-3,-8%
CC(OC(=O)c1ccc(F)c(S(=O)(=O)N2CCOCC2)c1)C(=O)NC1CCCC1 (centres undefined),.,.,-3%,-8%,.,.
CCCOc1ccc(CNC(=O)CCC(=O)n2ncc3cc(C)ccc32)cc1,-4,4%,-1%,-16%,-3,0%
O=C1OC/C(=C(/O)c2ccc(Cl)cc2)C1=O,-4,10%,16µM*,7%,7,2%
Cc1ccc(-c2ccc(=O)n(CC(=O)NC(C)c3ccccc3)n2)cc1 (centres undefined),.,.,13%,-2%,.,.
Cc1ccc(Nc2nc(C(=O)NCc3ccco3)cs2)cc1,40,-4%,-17%,0%,20,-1%
Oc1c(CN2CCN(c3ccccn3)CC2)cc(Cl)c2cccnc12,7,?,?,4%,14*,1%
NC(=S)NNc1cccc2cccnc12,39*,?,1%,-13%,19*,-10%
COC(=O)CCCC1=CC2=C(c3ccccc3)C(=O)C(C)(OC(=O)C3CCCC3)C(=O)C2=CN1C(CO)CO (centres undefined),-4,?,40µM*,2%,-4,-2%[11.5 µM]
Cc1oc2ccc(O)c(CN3CCN(C)CC3)c2c1C(=O)Nc1ccc(C(C)C)cc1,.,.,1%,-2%,.,.
SMILES,Shiga inhibitor,FBPA Giardia inh,Sm TGR block,TbPYK inhibitor,Cycloheximide cs,LmPK inhibitor
N#CCSc1nc2ccccc2c(=O)n1CC1CCCC1,-13,-1%,1%,-14%,9,1%
COc1ccc(CNc2nc3ccccc3n2C(C)C)c(O)c1,.,-5%,-9%,-2%,1,14%
O=C(CCc1nnc(C2CCCCC2)o1)N1CCN(c2ccccc2F)CC1,89*,15%,-28%,-11%,71*,-8%
Cc1ccc(NC(=S)N2CCCCC2CO)cc1C (centres undefined),23,-8%,14%,5%,15*,2%
O=C(Nc1ccc(OC(F)F)cc1)c1ccccn1,16,-6%,0%,2%,8,-5%
Cc1cc(N2CCN(C3CCCC3)CC2)n2ncc(-c3ccccc3)c2n1,34,0%,0%,.,11,2%
COc1cccc(C(=O)Nc2cccnc2)c1,70,-2%,-10%,-9%,48*,-25%
C[C@@H]1CN([C@H](C)CO)C(=O)CCCn2nncc2CO[C@@H]1CN(C)C(=O)Nc1cccc2ccccc12,.,.,.,6%,.,.
COc1cc(SC)ccc1C(=O)N1CCn2c3c(c4cc(C)ccc42)CCCC31 (centres undefined),.,.,-2%,4%,.,.
CCOC(=O)C1CCCN(S(=O)(=O)c2ccc(S(=O)(=O)N3CCCC3)cc2)C1 (centres undefined),.,.,0%,2%,.,.
Cc1cc(C)cc(C(=O)N2CC(=O)Nc3ccccc32)c1,-14,-18%,7%,3%,1,7%
Cc1ccc(/C=N\NC(=O)COc2ccc(C)cc2[N+](=O)[O-])cc1,15,-1%,7%,0%,20,-4%
Cc1ccc(C(=O)O)cc1N1C(=O)c2cccc3c([N+](=O)[O-])ccc(c23)C1=O,-6,-13%,14µM*,-17%,-1,14%
CN(C)c1ccc([C@@H]2[C@@H]([N+](=O)[O-])[C@H]3C=Cc4ccccc4N3[C@H]2C(=O)c2ccc(Cl)cc2)cc1,22*,-14%,45µM*,-5%,21*,-13%
N/C(=N\OC(=O)/C=C/c1ccc(Br)cc1)c1ccccn1,68*,3%,7%,-14%,81*,-20%
Cc1ccc(NC(=O)/C=C\C(=O)O)c([N+](=O)[O-])c1,-4,6%,?,3%,12,-1%
COc1ccc(NC(=O)C2CCN(S(=O)(=O)c3ccc4c(c3)CCCC(=O)N4)CC2)cc1Cl,.,.,3%,1%,.,.
Cc1ccc(C2C(C(=O)c3cc4ccccc4o3)=C(O)C(=O)N2CCN2CCOCC2)cc1 (centres undefined),35,.,32µM*,-1%,17,1%
O=C(Nc1cccc(Cl)c1)Nc1ccc(Br)cc1F,67*,-1%,-8%,3%,19*,1%
Cc1nn(C(C)(C)C)c(C)c1/C=N/OC(=O)Nc1ccc(Cl)c(Cl)c1,-18,-14%,-2%,3%,-4,-1%
O=C(NCC(c1ccc(F)cc1)N1CCOCC1)c1ccc([N+](=O)[O-])o1 (centres undefined),.,.,.,4%,.,.
C/C(=N\NC(=O)c1ccc(C)cc1C)c1ccc2c(c1)OCO2,67*,1%,-4%,-3%,26*,2%
O=C(c1cc(Cc2n[nH]c(=O)c3ccccc23)ccc1F)N1CCN(C(=O)C2CC2)CC1,.,.,.,4%,.,.
